Source: PubChem BioAssay
Shown are actives, neighbours in structure and some others; about 7.1% of the full set was active somewhere.
IL-1B inflam inh: inflammasome signaling inhibition, IL-1 beta readout; THP-1 LPS/ATP IL-1B secretion, AlphaLISA, 16 h; active compounds read low; activity change, % at 57.5 µM; 360,000 tested, 4.7% active; AID 743279; in the data active means activity change below about -50%; inconclusive means mostly about -30% to -49%; further: on the % scale 0 is the no-effect control and ±100 the full control effect
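THP-1 cells pretreated 1 hr with compounds (up to 57.5 uM final), then stimulated with LPS (250 ng/mL final) plus ATP (1.25 mM final); secreted IL-1B measured by AlphaLISA after 16 hr, decreased signal indicating inhibition.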
SW480 rerep: induces DNA re-replication in SW480 colon adenocarcinoma cells | SW480 DNA re-replication, Hoechst DNA content imaging, 48 h | Potency, µM (series often up to 46.1 µM), for the others: at the highest dose re-replication activation, most hits filed as activators | 340,000 tested, 1.8% active | AID 624297; further: potency means the concentration at half of the fitted maximal effect; % of control where 0% means no effect; nearly all actives have a fitted effect of over 55% in size
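Compounds, transferred as 23 nL by pin tool, were incubated with cells for 48 hr; DNA content per nucleus was then quantified by Hoechst staining and fluorescence plate imaging.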
MCF10A rerep: induces DNA re-replication in MCF 10a normal breast cells; 350,000 tested, 2.9% active; Potency, µM (series often up to 46.1 µM), without a hit: at the highest dose activity, positive = re-replication, actives largely listed as activators; MCF 10A DNA re-replication, Hoechst nuclear intensity, 48 h; AID 624296; further: potency means the concentration at half of the fitted maximal effect; % of control where 0% means no effect; nearly all actives have a fitted effect of over 50% in size
ATXN2 expr inh: inhibitors of ATXN2 expression; HEK-293 ATXN2-luciferase reporter, luminescence, 24 h; Potency, µM (titrated, usually from 57 µM), inactives show at the highest dose activity change, negative = inhibition, usual class: inhibitors; 360,000 tested, 0.72% active; AID 1745845; further: potency means the concentration at half of the fitted maximal effect; on the % scale 0 is the no-effect control and ±100 the full control effect; nearly all actives have a fitted effect of over 55% in size
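ATXN2-luciferase reporter cells (luciferase flanked by upstream and downstream ATXN2 gene portions) were treated 24 h at 37 °C with compounds at up to 57 uM. SteadyGlo luminescence gave expression; GF-AFC fluorescence gave viability.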
PINK1 modulator: changes PINK1 expression; Potency, µM (doses to about 76.6 µM), for the others: top-dose activation (PINK1 increase), actives largely listed as activators; AID 624263; 410,000 tested, 0.2% active; PINK1 immunofluorescence, high-content cytometry, 24 h; active means well fitted activation curve with a large enough effect; inconclusive means small, poorly fitted or top-dose-only effect; cell line not stated here; further: potency means the concentration at half of the fitted maximal effect; % of control where 0% means no effect; nearly all actives have a fitted effect of over 65% in size
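A stable cell line was treated with compounds at 5 concentrations for 24 hours, with CCCP as control. PINK1 levels and mitochondrial localization were measured by immunofluorescence with mitochondrial, cell and nuclear markers after fixation, read by laser-scanning cytometry.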
ATXN viability: cell viability loss in ATXN counter-screen. S2 cells (HEK-293 line with an ATXN2-luciferase reporter) viability, CellTiter-Fluor protease fluorescence, 24 h. 400,000 tested, 0.49% active. Potency, µM (doses to about 56.7 µM), most hits filed as cytotoxic; further: potency means the concentration at half of the fitted maximal effect; nearly all actives have a fitted effect of over 40% in size
* hit, by the source's call; i = inactive; ? = inconclusive; nt = no result shown; [ ] = another dose, or the depositor's remark. Unless noted, the call rests on the fitted dose curve; in most records, active means well fitted curve in the direction sought with a large enough effect; inconclusive means small, poorly fitted or top-dose-only effect, or another doubt; inactive means no such curve, though single readings can be large; an effect the other way counts as inactive or inconclusive.

SMILES	IL-1B inflam inh	SW480 rerep	MCF10A rerep	ATXN2 expr inh	PINK1 modulator	ATXN viability
COc1cc2c(cc1-c1c(C)noc1C)ncc1[nH]c(=O)n([C@H](C)c3ccccn3)c12	nt	nt	nt	194%	nt	nt
COc1ccc(C(=O)/C(=C\c2ccco2)N2C=CC=CC2=C(C#N)C#N)cc1	-96*	?	1.3µM*	14µM*	-2%	nt
CCN(CC)CCn1c2c(c(SCC(=O)Nc3nccs3)nc1=O)CCCC2	-21	-37%	14%	1%	-1%	i
Cc1ccc2occ(/C=N/NC(=O)c3ccccc3O)c(=O)c2c1	51	18µM*	3%	0%	2%	i
O=C(NC(c1ccc(-c2ccccc2)cc1)c1cnccn1)C1CCN(Cc2ccc3c(c2)OCO3)CC1 (centres undefined)	-26	nt	nt	?	-1%	32µM*
COc1cccc(C(=O)Nc2nnc(-c3ccc(Cl)cc3)o2)c1	14	10%	9%	?	1%	nt
O=C1c2ccccc2C(=O)c2c(NCCCN(CCO)CCO)cccc21	-103*	-1%	?	-32%[11.3 µM]	-1%	nt
COCC1CCCN(Cc2cn(Cc3ccccc3)nc2-c2cc3ccccc3o2)C1 (centres undefined)	-76*	?	4%	-31%	6%	?
O=C(CCS(=O)(=O)c1ccccc1)Nc1nc(-c2cccs2)cs1	-74*	?	?	-2%	1%	?
O=C(CCC(=O)N1CC2CCCN2c2ccccc21)NCc1ccc(F)cc1 (centres undefined)	nt	nt	nt	nt	2%	nt
CC(=O)Nc1ccc(NC(=O)c2c(C)nn(Cc3ccccc3Cl)c2C)cc1	-5	7%	9%	3%	0%	i
CCOC(=O)c1cnc(Nc2nc3ccccc3o2)nc1C	-12	?	-12%	2.8µM*	1%[38.3 µM]	i
Clc1ccc(/C=C/c2ncc[nH]2)c(Cl)c1	0	-2%	3%	23%	2%	i
COC(CN(C(=O)CCl)C(C(=O)NC1CCCCC1)c1ccc(C)cc1)OC (centres undefined)	-93*	5.8µM*	-6%	3%	-2%	?
Cc1cccc(CNC(=O)CCCN2C(=O)c3cccnc3Oc3ccccc32)c1	nt	nt	nt	nt	1%	nt
O=C(Nc1ccc2c(c1)OCCO2)c1ccccc1	-25	-3%	0%	15%	1%	i
C(=C\c1ccccc1)/CSc1nnc(-c2ccccn2)n1Cc1ccco1	16	21µM*	7.9µM*	-19%	1%	?
Cc1ccc(-c2cc(C(=O)Nc3ccccc3C)c3ccccc3n2)o1	5	1%	?	5%	0%	i
COc1ccccc1CCc1nc2ccccc2n1C1CCN(C(=O)c2cn3ccsc3n2)CC1	nt	nt	nt	nt	0%	i
Cc1ccc(S(=O)(=O)NN=C2CC3CCC2(C)C3(C)C)cc1 (centres undefined)	32	1%	11%	4%	-1%	i
CCc1ccccc1NC(=O)Cn1nc(C)c2nn(-c3ccc(Cl)cc3)c(C)c2c1=O	nt	nt	nt	nt	2%	nt
O=c1cc(C(Cl)(Cl)Cl)oc2c1ccc1ccccc12	-73*	13µM*	8.2µM*	?	-4%	nt
CN(c1nc(-c2ccc(Br)cc2)cs1)C1CCS(=O)(=O)C1 (centres undefined)	-77*	-4%	22%	41%[11.3 µM]	3%	i
COc1ccccc1-c1cnc(C(O)c2cccc(CN3CCCCC3)c2)[nH]1 (centres undefined)	31	nt	nt	15%	0%	i
COc1ccc(CN(C(=O)CSc2nnc(-c3ccccc3C)o2)c2ccc(F)cc2)cc1	-3	?	14%	?	0%	?
SMILES	IL-1B inflam inh	SW480 rerep	MCF10A rerep	ATXN2 expr inh	PINK1 modulator	ATXN viability
O=C(Nc1ccc(Cl)cc1)c1ccc(OCC2CCCO2)cc1 (centres undefined)	24	-9%	0%	26%	0%	i
CC(C)OC(=O)c1ccc(NCc2cc(O)ccc2O)cc1	-101*	?	?	?	-7%	nt
Cc1ccc(C)c2c1cc(C)c1nnc(SCC(=O)Nc3nc4c(s3)CCCC4)n12	27	2%	21µM*	-18%	6%	?
CN(C)CCCN(C(=O)c1ccc(S(=O)(=O)N2CCCC2)cc1)c1nc2c(F)cc(F)cc2s1	-6	-419%	-4%	-21%	3%	i
CN(Cc1ccc(Cl)s1)C(=O)CCl	-106*	?	?	13µM*	-2%	nt
CCOC(=O)CC(=O)CSc1nc(-c2ccc3c(c2)OCO3)cc(C(F)(F)F)c1C#N	64	?	6.3µM*	-15%	27%[38.3 µM]	i
CCN(CC)C(=O)Cn1c(=O)n(-c2ccc(C)c(C)c2)c(=O)c2c(C)c(C(=O)N(CC)CC)sc21	nt	nt	nt	-22%	1%	i
C[C@H]1CN([C@@H](C)CO)C(=O)c2cccc(NC(=O)Nc3ccc(C(F)(F)F)cc3)c2O[C@@H]1CN(C)S(=O)(=O)c1ccc(Cl)cc1	?	?	?	?	9%	nt
O=[S+]([O-])([O-])c1ccc2c(c1)cc([S+](=O)([O-])[O-])c1nn(-c3ccc(/C=C/c4ccc(-n5nc6c([S+](=O)([O-])[O-])cc7cc([S+](=O)([O-])[O-])ccc7c6n5)cc4[S+](=O)([O-])[O-])c([S+](=O)([O-])[O-])c3)nc12	nt	nt	nt	nt	1%	nt
C=CCn1c(=O)c(C(=O)Nc2ccccc2C)c(O)c2ccccc21	14	4%	18µM*	63%	0%	i
O=c1oc2ccccc2c(O)c1/C=C1\C=Nc2ccccc21	-108*	?	?	-10%	-2%	i
O=C(NCC(=O)N1CCc2ccccc2C1)c1ccccc1Cl	7	-9%	-14%	27%	0%	i
O=C(Nc1ccc2oc(-c3ccccc3)nc2c1)c1ccc2c(c1)OCCO2	-24	?	21µM*	-19%	13µM*	?
COc1ccc(NCC(=O)Nc2ccc(Cl)cc2C)c(OC)c1	?	16µM*	10%	?	9%[38.3 µM]	i
O=C1CSC(=Nc2cccc(Cl)c2Cl)N1Cc1cccnc1	-52*	-83%	0%	?	-1%	i
